The supplement of paper PMC7261846
± gives the uncertainty stated by the source.

Tested on: Candida albicans SNY425 biofilm
Assay: biofilm OD600 with compound plus antifungal (OD600 (absorbance)); higher = more biofilm remaining
[1] = assay detail: disruption of 24-h mature biofilm (compound + antifungal for a second 24 h)
[2] = assay detail: sustained inhibition (compound + antifungal during 90-min adherence and 24-h growth)

SMILES	biofilm OD600 [1]	biofilm OD600 [2]
Cc1cccc(C)c1OCC(=O)N[C@@H](Cc1ccccc1)[C@@H](O)C[C@H](Cc1ccccc1)NC(=O)[C@H](C(C)C)N1CCCNC1=O [lopinavir] + CC[C@H](C)C[C@H](C)CCCCCCCCC(=O)N[C@H]1C[C@@H](O)[C@@H](NCCN)NC(=O)[C@@H]2[C@@H](O)CCN2C(=O)[C@H]([C@H](O)CCN)NC(=O)[C@H]([C@H](O)[C@@H](O)c2ccc(O)cc2)NC(=O)[C@@H]2C[C@@H](O)CN2C(=O)[C@H]([C@@H](C)O)NC1=O [caspofungin] (first compound 12.5 µM)	0.153 ± 0.0047	0.0941 ± 0.0079
CCOC(=O)[C@H](CCc1ccccc1)N[C@@H](C)C(=O)N1CCC[C@H]1C(=O)O [Enalapril] + OC(Cn1cncn1)(Cn1cncn1)c1ccc(F)cc1F [fluconazole] (first compound 12.5 µM)	0.258 ± 0.0055	0.157 ± 0.015
CC(C)C[C@@H](C=O)NC(=O)[C@H](CC(C)C)NC(=O)[C@H](CC(C)C)NC(=O)OCc1ccccc1 + CC[C@H](C)C[C@H](C)CCCCCCCCC(=O)N[C@H]1C[C@@H](O)[C@@H](NCCN)NC(=O)[C@@H]2[C@@H](O)CCN2C(=O)[C@H]([C@H](O)CCN)NC(=O)[C@H]([C@H](O)[C@@H](O)c2ccc(O)cc2)NC(=O)[C@@H]2C[C@@H](O)CN2C(=O)[C@H]([C@@H](C)O)NC1=O [caspofungin] (first compound 12.5 µM)	0.281 ± 0.0049	0.193 ± 0.0098
CCOC(=O)[C@H](CCc1ccccc1)N[C@@H](C)C(=O)N1CCC[C@H]1C(=O)O [Enalapril] + CC[C@H](C)C[C@H](C)CCCCCCCCC(=O)N[C@H]1C[C@@H](O)[C@@H](NCCN)NC(=O)[C@@H]2[C@@H](O)CCN2C(=O)[C@H]([C@H](O)CCN)NC(=O)[C@H]([C@H](O)[C@@H](O)c2ccc(O)cc2)NC(=O)[C@@H]2C[C@@H](O)CN2C(=O)[C@H]([C@@H](C)O)NC1=O [caspofungin] (first compound 12.5 µM)	0.266 ± 0.012	0.207 ± 0.011
NCC1CCC(C(=O)N[C@@H](Cc2ccccc2)C(=O)Nc2ccc(CC(=O)O)cc2)CC1 (some centres not stated) + OC(Cn1cncn1)(Cn1cncn1)c1ccc(F)cc1F [fluconazole] (first compound 12.5 µM)	0.251 ± 0.0096	0.13 ± 0.018
NCC1CCC(C(=O)N[C@@H](Cc2ccccc2)C(=O)Nc2ccc(CC(=O)O)cc2)CC1 (some centres not stated) + C[C@@H]1[C@H](O)[C@@H](C)/C=C/C=C/C=C/C=C/C=C/C=C/C=C/[C@H](O[C@@H]2O[C@H](C)[C@@H](O)[C@H](N)[C@@H]2O)C[C@@H]2O[C@](O)(C[C@@H](O)C[C@@H](O)[C@H](O)CC[C@@H](O)C[C@@H](O)CC(=O)O[C@H]1C)C[C@H](O)[C@H]2C(=O)O [amphotericin B] (first compound 12.5 µM)	0.271 ± 0.0064	0.182 ± 0.017
O=c1oc(Cl)c(Cl)c2ccccc12 [3,4-Dichloroisocoumarin] + OC(Cn1cncn1)(Cn1cncn1)c1ccc(F)cc1F [fluconazole] (first compound 12.5 µM)	0.237 ± 0.011	0.154 ± 0.014
CC(C)CC(=O)N[C@H](C(=O)N[C@H](C(=O)N[C@@H](CC(C)C)[C@@H](O)CC(=O)N[C@@H](C)C(=O)N[C@@H](CC(C)C)[C@@H](O)CC(=O)O)C(C)C)C(C)C [Pepstatin A] + OC(Cn1cncn1)(Cn1cncn1)c1ccc(F)cc1F [fluconazole] (first compound 12.5 µM)	0.255 ± 0.007	0.144 ± 0.0099
CC(C)CN(C[C@@H](O)[C@H](Cc1ccccc1)NC(=O)O[C@H]1CCOC1)S(=O)(=O)c1ccc(N)cc1 [amprenavir] + OC(Cn1cncn1)(Cn1cncn1)c1ccc(F)cc1F [fluconazole] (first compound 12.5 µM)	0.264 ± 0.0069	0.16 ± 0.011
NCCCC[C@H](N[C@@H](CCc1ccccc1)C(=O)O)C(=O)N1CCC[C@H]1C(=O)O [Lisinopril] + OC(Cn1cncn1)(Cn1cncn1)c1ccc(F)cc1F [fluconazole] (first compound 12.5 µM)	0.26 ± 0.0069	0.118 ± 0.015
CC(C)c1nc(CN(C)C(=O)N[C@H](C(=O)N[C@@H](Cc2ccccc2)C[C@H](O)[C@H](Cc2ccccc2)NC(=O)OCc2cncs2)C(C)C)cs1 [ritonavir] + CC[C@H](C)C[C@H](C)CCCCCCCCC(=O)N[C@H]1C[C@@H](O)[C@@H](NCCN)NC(=O)[C@@H]2[C@@H](O)CCN2C(=O)[C@H]([C@H](O)CCN)NC(=O)[C@H]([C@H](O)[C@@H](O)c2ccc(O)cc2)NC(=O)[C@@H]2C[C@@H](O)CN2C(=O)[C@H]([C@@H](C)O)NC1=O [caspofungin] (first compound 12.5 µM)	0.159 ± 0.0069	0.12 ± 0.009
